Compound activity (PubChem BioAssay)
Hits are enriched below; roughly 21% of the tested compounds scored in any of these assays.
Pf growth 96h: P. falciparum growth inhibition at 96 hours. P. falciparum luciferase reporter growth, 96 h. Potency, µM (doses to about 28.7 µM), without a hit: at the top dose activity change, negative = inhibition, hits mostly inhibitors. hit rate 6.9% among 320,000. AID 504834; active = well fitted inhibition curve with a large enough effect; inconclusive = small, poorly fitted or top-dose-only effect, or another doubt; inactive = no such curve, though single readings can be large or run the other way; note: potency is the fitted concentration of half-maximal effect; % is set by controls: 0 for no effect and ±100 for the full control effect
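P. falciparum expressing integrated firefly luciferase grown in erythrocytes (2% hematocrit, 0.05% parasitemia final) with compounds for 96 hours at 37 C, 5% CO2. Growth inhibition read as loss of luminescence after adding luciferase detection reagent.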
CHX counter: counter-screen for Shiga toxin inhibitors: cycloheximide protein synthesis inhibition; cell reporter, cycloheximide protein synthesis inhibition counterscreen; max response, %; hit rate 12% among 300,000; AID 2314; in the data active = max response mostly above about 13%, no sharp cut-off; inactive = mostly below about 14%; note: read at 38.3 µM for the half of the compounds with a filed dose; 0% is about no effect
Shiga toxin inh: inhibitors of Shiga toxin in Vero cells. Vero cells, Shiga toxin protein synthesis inhibition reporter. inhibition, % at 38.7 µM. hit rate 9.2% among 290,000. AID 2315; in the data active = inhibition mostly above about 28%, no sharp cut-off; inactive = mostly below about 43%; note: 0% is about no effect
SARS PLP yeast: inhibitors of SARS-CoV papain-like protease in yeast. Potency, µM (series often up to 32.9 µM), for the others: top-dose activity, positive = growth rescue, usual class: activators. AID 485353. hit rate 0.19% among 330,000. S. cerevisiae expressing SARS-CoV PLpro, growth rescue; note: potency is the fitted concentration of half-maximal effect; 0% is about no effect; nearly all actives have a fitted effect of over 55% in size
NS1 function inh: inhibitors of influenza NS1 protein function; Potency, µM (titrated, usually from 46.1 µM), for the others: at the top dose activity, positive = more growth; hit rate 0.4% among 270,000; AID 2326; note: potency is the fitted concentration of half-maximal effect; actives are rising curves; nearly all actives have a fitted effect of over 50% in size
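Recovery from NS1-induced slow growth read by OD600 in budding yeast switched to galactose assay medium (pH 6.0, -URA) at 1:100 dilution. Compound 23 nl per well; the matching strain lacking NS1 serves as control.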
Pf growth 48h: P. falciparum growth inhibition at 48 hours (one generation); hit rate 5.9% among 310,000; AID 504832; P. falciparum luciferase growth in erythrocytes, 48 h; Potency, µM (doses to about 28.7 µM), for the others: top-dose activity change, negative = inhibition, most hits filed as inhibitors; active = well fitted inhibition curve with a large enough effect; inconclusive = small, poorly fitted or top-dose-only effect, or another doubt; inactive = no such curve, though single readings can be large or run the other way; note: potency is the fitted concentration of half-maximal effect; % is set by controls: 0 for no effect and ±100 for the full control effect
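Erythrocytes infected with P. falciparum carrying an integrated firefly luciferase reporter (2% hematocrit, 0.1% parasitemia final) were exposed to compounds in RPMI 1640 with 0.5% Albumax at 37 C, 5% CO2. Growth inhibition was scored as reduced luminescence.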
* = called active by the depositor; i = inactive; ? = inconclusive; . = not tested or not shown; + = active, no number; [ ] = dose if it differs, or a comment. Unless noted, calls come from the whole dose curve.

SMILES	Pf growth 96h	CHX counter	Shiga toxin inh	SARS PLP yeast	NS1 function inh	Pf growth 48h
CS(=O)(=O)N(CC(=O)NCc1ccccn1)c1ccc2c(c1)OCCO2	4.1µM*	-2	-5	3%	-2%	15%
CC(=O)Nc1ccc2c(c1)nc(CCNC(=O)c1ccco1)n2C	8%	-3	-3	-4%	-10%	12%
COc1ccc(CNC(=O)Cn2nc(C)c3c(C)n(-c4ccc(C)cc4)nc3c2=O)cc1OC	?	-1	-2	2%	-1%	?
CCNc1nc(NCC)n2c(SCC(=O)NC34CC5CC(CC(C5)C3)C4)nnc2n1	?	-3	-12	-11%	-4%	?
CC(CNC(=O)CCS(=O)(=O)c1ccc2c(c1)NC(=O)CO2)c1ccccc1 (stereo not drawn)	?	1	-8	-3%	-9%	9%
COc1cc(-c2nc3ccccn3c2NCc2ccccc2)ccc1SC1CCCCC1	?	.	.	-3%	.	5.2µM*
CC(=O)c1cccc(NC(=O)C2CCCCC2)c1	1.5µM*	1	-17	1%	-13%	8%
CC(=Nc1ccc2c(c1)nc(CO)n2C)C1=C(O)CC(C)(C)CC1=O	?	2	17	-1%	-7%	17%
Cc1nc2scc(-c3ccccc3)c2c(=O)n1N	-20%	-1	-5	-8%	-15%	.
Cc1cccc(C)c1OCC(=O)N(Cc1ccc(N(C)C)cc1)C1CCS(=O)(=O)C1 (stereo not drawn)	?	-2	10	1%	5%	?
COc1cccc(-n2c(=O)c3c(C)c(C(=O)N(C)C)sc3n(CC(=O)NCC3CCCO3)c2=O)c1 (stereo not drawn)	?	1	2	-5%	.	7%
COc1cccc(C(=O)/C=C2\Sc3ccccc3N2C)c1	12%	31*	84*	-3%	.	199%
CC(C)=CCN1CCN(Cc2cnc(N3CCOCC3)s2)CC1CCO (stereo not drawn)	12µM*	58*	98*	-1%	-2%	160%
COc1ccc(CN2C(=O)Cc3c2nc(N)c2c(N)nc(N4CCCCC4)c(C#N)c32)cc1	?	-2	13	10%	18%	?
CC1CN(C(=O)c2cccc(COc3ccc(Br)cc3)c2)CC(C)O1 (stereo not drawn)	197%	58*	13*	12%	-6%	150%
COc1ccc(/C=N/Nc2cn[nH]c(=O)c2Cl)cc1	19%	29*	60	1%	.	i
CC(C)N1CCN(Cc2ccccc2C(F)(F)F)CC1CCO (stereo not drawn)	-2%	-2	-24	0%	1%	5%
Cc1ccnc(SCC(=O)N2CCN(C(c3ccccc3)c3ccccc3)CC2)n1	15µM*	-5	-10	2%	-14%	.
Cc1cccc(NC(=O)Nc2cccc(C)n2)n1	?	20*	86*	-3%	-7%	81%
CC(C)=CCN1CCN(Cc2cnc(N3CCCC3)s2)CC1CCO (stereo not drawn)	-2%	-2	-12	0%	4%	-1%
CCCCC(=O)NC(=S)Nc1nnn(CCC)n1	?	11	19	1%	.	-4%
Cc1cc(N/N=C/c2ccc(N(C)C)cc2)nc(NCc2ccccc2)n1	?	-2	15	0%	-1%	?
Cn1/c(=N/NC(=O)c2ccccc2F)sc2ccccc21	171%	35*	79*	0%	.	116%
O=C(c1cnn(-c2cccc(F)c2)c1)c1ccccc1O	142%	24*	100*	-1%	3%	69%
Brc1cc2c(cc1-c1nc3ccccc3s1)OCO2	41%	33*	65*	-7%	1%	34%
SMILES	Pf growth 96h	CHX counter	Shiga toxin inh	SARS PLP yeast	NS1 function inh	Pf growth 48h
O=C(N/N=C/c1ccc(O)cc1O)c1ccncc1	12µM*	2	15	7%	-3%	?
O=c1[nH]c(CSc2cccc[n+]2[O-])nc2ccccc12	?	3	13	-7%	-65%	13µM*
COC(=O)C(CC(C)C)NS(=O)(=O)c1ccccc1Br (stereo not drawn)	.	14	8	.	.	.
COc1cc(NC(=O)c2c(F)cccc2F)nc(OC)n1	?	33*	98*	2%	4%	94%
O=C(O)CN1C(=O)/C(=C/c2ccccc2Br)Oc2ccccc21	37%	12	-6	-3%	?	27%
Oc1ccccc1C(=S)N1CCN(C(=S)c2ccccc2O)CC1	4%	-4	-6	-2%	4%	-19%
Cc1ccccc1OCC(O)CO (stereo not drawn)	-14%	.	.	.	.	3%
CN(/N=C/c1ccc(Cl)cc1)c1ncc(Cl)cc1C(F)(F)F	10%	11*	1	-1%	0%	?
O=C(Cc1cccs1)N/N=C/C=C/c1ccco1	?	26*	+	-1%	1%	92%
O=C(CSc1nccn1-c1ccccc1)NO	0.93µM*	15	-12	0%	.	2.1µM*
Cc1ccc(-n2nc3c(=O)n(CCCC(=O)NCc4ccccc4Cl)nc(C)c3c2C)cc1	2.6µM*	6	-10	-2%	8%	?
CC1CCCCC1NC(=S)NC(=O)c1sc2ccccc2c1Cl (stereo not drawn)	?	12*	-7	-1%	0%	?
CC(=O)N1c2ccc(S(=O)(=O)NCc3ccccc3Cl)cc2CC1C (stereo not drawn)	-2%	-1	-12	?	1%	0%
COc1ccc(C2CN=NC23CCCc2ccccc2C3=O)cc1 (stereo not drawn)	2.6µM*	14	21	-15%	-32%	3.7µM*
COc1ccc(C2(CNS(=O)(=O)c3ccccc3)CCOCC2)cc1	-40%[5.75 µM]	-1	-20	0%	-5%	7%
CN(C)c1ccc(/C=C2\C(=O)Nc3ccccc32)cc1	.	76*	78*	.	-19%	.
Cc1ccc(/C=N/n2c(-c3cccnc3)n[nH]c2=S)s1	-43%	-3	7	-1%	?	13%
O=C(Nc1cccc(Cl)c1N1CCOCC1)c1ccc(Br)o1	-9%	1	-7	-5%	-4%	19%
O=C(Nc1nc2ccc([N+](=O)[O-])cc2s1)C1CCCO1 (stereo not drawn)	-1%	37*	112*	-1%	-2%	126%
O=C(/C=C/c1ccc(F)cc1)NC(=S)NNC(=O)c1cnccn1	8.3µM*	2	12	19%	2%	3.3µM*
O=C(CN1C(=O)NC(Cc2c[nH]c3ccccc23)C1=O)Nc1ccc(F)cc1F (stereo not drawn)	.	.	.	-17%	.	.
O=C(OCc1c(F)cccc1Cl)c1cccnc1Cl	17%	-3	6	-5%	-25%	19%
COc1ccc(OC)c(N2C(=O)C(Cl)=C(N3CCCCC3)C2=O)c1	21%	-4	-11	-9%	5%	-1%
CCC(C)Sc1ccc(-c2nc3ccccn3c2NCc2ccccc2)cc1OC (stereo not drawn)	.	.	.	5%	.	.
COc1ccc(NC(=O)c2ccc(S(=O)(=O)N(C)C)cc2)cc1OC	?	-2	-6	1%	2%	-4%
O=C(Nc1cccc(C(=O)N2CCOCC2)c1)c1cccnc1	.	-1	-9	0%	5%	0%
O=C(NC1CCCC1)C(c1ccccn1)N(C(=O)c1csnn1)c1ccccc1Br (stereo not drawn)	2.1µM*	.	.	1%	.	6%
